Source: PubChem BioAssay (National Center for Advancing Translational Sciences (NCATS))
Sfp PPTase inh – blocks B. subtilis Sfp PPTase activity; Biochemical Sfp PPTase activity, qHTS; Potency, µM, for the others: largest response in the series, negative = inhibition, hits mostly inhibitors; 3.5% of 310,000 active; Q9F4F7;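 further: the enzyme is Sfp with the accession as filed and its product quenches rhodamine fluorescence; 0% = enzyme reaction without inhibitor and -100% = no enzyme wells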
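Buffer: 50 mM Hepes-Na pH 7.6, 10 mM MgCl2, 0.01% Nonidet P-40, 0.01% BSA. Enzyme 15 nM, pre-exposed to compound 15 min; substrates then added and fluorescence change tracked over 30 min.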
ALDH1A1 inh – inhibitors of human aldehyde dehydrogenase 1A1 | P00352 | Potency, µM (titrated, usually from 75.3 µM), for inactives: top-dose activity, negative = inhibition, usual class: inhibitors | 7.3% of 220,000 active | AID 1030 | Purified ALDH1A1, NADH fluorescence, propionaldehyde substrate; active means well fitted inhibition curve with a large enough effect, not every such curve was filed as active; inconclusive means small, poorly fitted or top-dose-only effect, or another doubt; inactive means no such curve, though single readings can be large or run the other way;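 further: plate controls were no enzyme wells and a reference inhibitor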
Target sequence (P00352 whole entry, looked up): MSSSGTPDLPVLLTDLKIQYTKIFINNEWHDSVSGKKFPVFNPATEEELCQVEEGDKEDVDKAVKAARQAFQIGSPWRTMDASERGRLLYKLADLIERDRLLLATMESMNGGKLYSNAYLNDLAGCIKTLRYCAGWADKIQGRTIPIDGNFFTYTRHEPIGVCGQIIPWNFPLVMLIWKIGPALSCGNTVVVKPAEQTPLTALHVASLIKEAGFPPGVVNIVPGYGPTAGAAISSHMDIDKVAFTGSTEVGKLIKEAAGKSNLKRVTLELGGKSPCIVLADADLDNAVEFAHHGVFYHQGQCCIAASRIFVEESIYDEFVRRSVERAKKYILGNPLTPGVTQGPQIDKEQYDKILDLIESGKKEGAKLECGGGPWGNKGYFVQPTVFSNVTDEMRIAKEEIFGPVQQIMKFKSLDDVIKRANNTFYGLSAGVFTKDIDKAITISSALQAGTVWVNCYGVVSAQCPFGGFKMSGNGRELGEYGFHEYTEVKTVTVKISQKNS
PLK1 PBD block – inhibitors of human PLK1 polo-box domain binding. Plk1 PBD binding of FITC phosphopeptide, fluorescence polarization. Potency, µM, for inactives: max response, negative = inhibition, most hits filed as inhibitors. 2.8% of 360,000 active. AID 720504; further: series mostly up to about 57 µM; nearly all actives have a fitted effect of over 65% in size
Gal4-VP16 FLuc – counter-screen for ROR gamma inhibitors: Gal4-VP16 reporter; Drosophila S2 Gal4-VP16 UAS-luciferase, luminescence, 20 h; Potency, µM (doses to about 53.6 µM), without a hit: at the top dose activity, negative = inhibition, usual class: inhibitors; 3.5% of 310,000 active; AID 2546;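 further: Gal4-VP16 expression switched on by copper sulfate through the metallothionein promoter; nearly all actives have a fitted effect of over 50% in size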
RORg inh – blocks mouse ROR gamma transcriptional activity; Drosophila S2 Gal4-RORgamma UAS-luciferase reporter, 20 h; Potency, µM (top dose mostly 53.6 µM), inactives show at the top dose activity change, negative = inhibition, most hits filed as inhibitors; 5.4% of 310,000 active; further: nearly all actives have a fitted effect of over 60% in size
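Schneider cells (Drosophila), stable Gal4 DBD–ROR gamma + UAS-luc; 1 hr cmpd preincubation; Cu2+ induction 700 uM final; 20 hr ambient; luminescence.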
The depositor's hits bear a star; ? = inconclusive; / = no result shown; ! = not active in a repeat; [ ] = dose if it differs, or a comment. Rows were chosen to be rich in hits. Some 12% of all compounds tested hit in one or more screens of this group. Unless noted, the call rests on the fitted dose curve; in most records, active means well fitted curve in the direction sought with a large enough effect; inconclusive means small, poorly fitted or top-dose-only effect, or another doubt; inactive means no such curve, though single readings can be large; an effect the other way counts as inactive or inconclusive. Unless noted, on the % scale 0 is the no-effect control and ±100 the full control effect; potency means the concentration at half of the fitted maximal effect.

SMILES | Sfp PPTase inh | ALDH1A1 inh | PLK1 PBD block | Gal4-VP16 FLuc | RORg inh
OCCN1CCN(c2ncnc3c2ncn3[C@H]2CN(Cc3cccs3)C[C@@H](CO)O2)CC1 | / | / | 4% | / | /
COc1ccc2cc(C(N)=O)/c(=N\NC(=O)c3ccccc3)oc2c1 | -8% | / | -2% | ? | 13µM*
FC(F)(F)c1ccccc1/C=N/n1c(COc2ccccc2)n[nH]c1=S | 50µM* | / | 30µM* | 10µM* | 5.6µM*
O=C(Oc1ccc(Cl)c2cccnc12)c1cccnc1 | 28% | / | -6% | 1µM* | 0.89µM*
COC(=O)C1CCN(C(=O)COc2ccc(Cl)cc2)CC1 | 5% | -15% | -21% | 5% | -15%
COC(=O)c1c(NC(=O)c2nc3nc(C)cc(C(F)F)n3n2)sc2c1CCC2 | -12% | 13µM* | -8% | -21% | -3%
COC(=O)CC[C@@H](C)C1CC[C@H]2[C@H]3CC[C@H]4C[C@@H]5CCC4(C)[C@@]3(O5)[C@@H](Br)[C@@H](Br)[C@@]12C (stereo partly drawn) | / | 20%[13.5 µM] | / | / | /
NC(=O)C1CCN(C(=O)CSc2nc(O)cc(=O)[nH]2)CC1 | 6% | / | -13% | -4% | -17%
CC(C)CN1CCCC2(CCN(C(=O)c3ccco3)CC2)C1 | 19% | ? | / | -8% | -5%
CC(OC(=O)Cn1c(C(F)(F)F)nc2ccccc21)C(N)=O (stereo not drawn) | 12% | 11% | -7% | 1% | -14%
Cc1occc1-c1nnc(SCC(=O)NCC2CCCO2)n1C (stereo not drawn) | 2% | -1% | 30µM* | / | 8%[0.365 µM]
Cc1cccc2cc(-c3nc4ccc(C(=O)O)cc4[nH]3)c(=O)oc12 | 15% | / | -24% | 5µM* | 2.8µM*
CCOC(=O)Cc1csc(N/C(=N/S(=O)(=O)c2ccc(Cl)cc2)c2ccccc2)n1 | 12% | -1% | 21µM* | 4% | 9%
COc1ccc([C@@H]2CC(=O)c3c(O)cc(O[C@@H]4O[C@H](CO)[C@@H](O)[C@H](O)[C@H]4O[C@@H]4O[C@@H](C)[C@H](O)[C@@H](O)[C@H]4O)cc3O2)cc1 | -15% | / | / | 1% | 3%
O=CNc1ccc(OC(=O)c2cncc(Br)c2)cc1 | 2% | / | -4% | 10% | -1%
CC(NC(=O)c1nn(C)c(=O)c2ccccc12)c1ccccc1 (stereo not drawn) | 18% | 16µM* | -1% | 8% | 27%
O=c1c(C(c2c(O)nc3n(c2=O)CCS3)c2cccc3ccccc23)c(O)nc2n1CCS2 | -4% | -2% | 30µM* | -6% | -6%
CCN(CC)S(=O)(=O)c1cccc(-c2n[nH]c(=S)n2C(C)COC)c1 (stereo not drawn) | 4% | -4% | -11% | 1% | ?
CSCC[C@@H](C(=O)O)N(C)C | / | 7%[13.5 µM] | / | / | /
N=C(N)SC(c1ccccc1)c1ccccc1 | / | 5%[13.5 µM] | / | / | /
CC1CN(C(=O)c2nn(C)cc2[N+](=O)[O-])CC(C)O1 (stereo not drawn) | 14% | 16% | 12µM* | 0% | -1%
Cc1ccc(OCC(=O)N2N=C(c3ccc(Cl)cc3)CC2c2ccco2)c([N+](=O)[O-])n1 (stereo not drawn) | ? | ? | -10% | 6% | 15%
Cc1nc2sc(C(c3ccco3)N3CC(C)OC(C)C3)c(O)n2n1 (stereo not drawn) | 25µM* | ? | -3% | -10% | -18%
CCNc1ncc2nc(-c3ccccc3)c(=O)n(Cc3cccs3)c2n1 | 17% | ? | / | -9% | -10%
COC1=CC(=NCl)C=CC1=NCl | / | / | 13µM* | / | /
SMILES | Sfp PPTase inh | ALDH1A1 inh | PLK1 PBD block | Gal4-VP16 FLuc | RORg inh
COc1cccc(NC(=O)n2ncc3c(C)cccc32)c1 | -4% | / | -5% | 2.8µM* | 1.6µM*
COC(=O)C1=C(C)N(Cc2ccccc2)C2=C3C(=O)CCCC3[C@@](O)(C(=O)OC)C(=O)N2C1c1ccccc1 (stereo partly drawn) | 8% | 10%[13.5 µM] | / | -11%[10 µM] | 2%[10 µM]
CCN1/C(=C2\C(=O)N(C)C(=S)N2C)C=Cc2cc(C)ccc21 | 45µM* | ? | -6% | -19% | -35%
CN(C)CCCN1c2ccccc2Sc2ccc(Cl)cc21 | 79µM*! | 0% | -4% | -16% | 4%
COc1ccccc1-c1cc(C(=O)NC2CCN(C)CC2)c2ccc(Cl)c(C)c2n1 | 56µM* | / | -5% | -6% | -11%
O=C(NCc1ccco1)c1nc2nc(-c3cccs3)cc(C(F)(F)F)n2n1 | -29% | ? | ? | 0% | 18%
CC(=O)N1C(=O)/C(=C2\SC(=S)N(c3c(C)n(C)n(-c4ccccc4)c3=O)C2=O)c2ccccc21 | -28% | 10µM* | -26% | -11% | -31%
Cc1nc(NC2CCCCC2)c2nc(-c3ccccc3)n(CCN(C)C)c2n1 | 8% | ? | / | 11% | -37%
O=C1NC[C@H](CCCCN2C[C@H](Cc3ccc(O)cc3)N(CCc3ccccc3)C(=O)C2=O)N(CCC2CCCCC2)C1=O | / | / | 0% | / | /
O=C1CCCc2cc(S(=O)(=O)N3CCC(C(=O)NCc4ccccc4)CC3)ccc2N1 | 9% | / | -22% | -18% | -13%
O=C(Nc1nnc(-c2ccco2)o1)c1cccc(N2C(=O)CCC2=O)c1 | -54% | 28µM* | -4% | 4% | -33%
NC(N)=N/N=C(\c1ccc(Cl)cc1)C1CC1 | / | -9%[13.5 µM] | / | / | /
O=C(CCc1nnc2ccc(NCc3ccco3)nn12)Nc1ccccc1F | 5% | / | -8% | 11% | 16%
COc1ccc(CN(Cc2cc3ccc(C)cc3[nH]c2=O)Cc2nnnn2C2CCCC2)cc1 | -15% | ? | 1% | -21% | 0%
CN(CC(=O)Nc1cccc(F)c1)C(=O)CSc1ccccc1F | 1% | / | 24µM* | 4% | -2%
COc1cc(OC)cc(C(=O)OC/C(O)=C(\C#N)c2nc3ccccc3[nH]2)c1 | 21% | / | 0% | 18µM* | 6.3µM*
N#C/C(=C(/O)c1ccc([N+](=O)[O-])cc1)c1nc2ccccc2[nH]1 | 5% | / | -4% | 18% | -15%
Cc1nn(C)c(C)c1CN(C)S(=O)(=O)c1ccc(F)cc1 | 8% | -5% | -11% | ? | ?
Nc1nonc1-c1nc2ccccc2n1CC(=O)N/N=C/c1ccc(-c2cccc(C(=O)O)c2)o1 | 1µM* | ? | ? | -7% | 3%
Cn1c(=O)c2c(nc(CN3CCN(c4ccccc4)CC3)n2CCc2ccccc2)n(C)c1=O | / | / | -5% | / | /
Cc1ccc(CS(=O)(=O)Cc2ccc(C(=O)NCc3ccccn3)o2)cc1 | 50µM* | -13% | -2% | ? | -35%
CCC(CC)COC(=O)C(C#N)c1nc2ccccc2nc1N1CCOCC1 (stereo not drawn) | -10% | 10µM* | 0% | -6% | 40%
COc1cccc(C(=O)N/N=c2/oc3ccccc3cc2C(N)=O)c1 | 4% | / | -1% | -1% | 31%
CCCOC1CCCN(C(=O)CCc2nnc(-c3ccc4c(c3)OCO4)o2)C1 (stereo not drawn) | 2% | / | -2% | 19% | 23%
COc1ccc(NCC(=O)N/N=C/C=C\c2ccccc2)cc1 | 3% | 9.5µM* | -8% | 13µM* | 11µM*
NC(=S)N=Nc1c(O)n(Cc2ccc(F)cc2)c2ccccc12 | -10% | 1.4µM* | -5% | 1.3µM* | 1.3µM*
C=CCc1cccc(/C=N/NC(=O)CN2CCN(Cc3ccccc3)CC2)c1O | 0% | / | / | 10µM* | 1.1µM*
